Assay outcomes from PubChem BioAssay.
Rows were chosen to be rich in hits. Some 12% of all compounds tested hit in one or more screens of this group.
JMJD2A Tudor: qHTS Assay for Inhibitors of JMJD2A-Tudor Domain; Lysine-specific demethylase 4A (Homo sapiens), O75164; AlphaScreen JMJD2A-Tudor / H3K4me3 peptide binding; AID 504339, 2011; Potency, µM (series often up to 114 µM), usual class: inhibitors; 4.4% of 390,000 active; note: nearly all actives have a fitted effect of over 50% in size
Target sequence (O75164 whole entry, looked up, the tested form may be a part): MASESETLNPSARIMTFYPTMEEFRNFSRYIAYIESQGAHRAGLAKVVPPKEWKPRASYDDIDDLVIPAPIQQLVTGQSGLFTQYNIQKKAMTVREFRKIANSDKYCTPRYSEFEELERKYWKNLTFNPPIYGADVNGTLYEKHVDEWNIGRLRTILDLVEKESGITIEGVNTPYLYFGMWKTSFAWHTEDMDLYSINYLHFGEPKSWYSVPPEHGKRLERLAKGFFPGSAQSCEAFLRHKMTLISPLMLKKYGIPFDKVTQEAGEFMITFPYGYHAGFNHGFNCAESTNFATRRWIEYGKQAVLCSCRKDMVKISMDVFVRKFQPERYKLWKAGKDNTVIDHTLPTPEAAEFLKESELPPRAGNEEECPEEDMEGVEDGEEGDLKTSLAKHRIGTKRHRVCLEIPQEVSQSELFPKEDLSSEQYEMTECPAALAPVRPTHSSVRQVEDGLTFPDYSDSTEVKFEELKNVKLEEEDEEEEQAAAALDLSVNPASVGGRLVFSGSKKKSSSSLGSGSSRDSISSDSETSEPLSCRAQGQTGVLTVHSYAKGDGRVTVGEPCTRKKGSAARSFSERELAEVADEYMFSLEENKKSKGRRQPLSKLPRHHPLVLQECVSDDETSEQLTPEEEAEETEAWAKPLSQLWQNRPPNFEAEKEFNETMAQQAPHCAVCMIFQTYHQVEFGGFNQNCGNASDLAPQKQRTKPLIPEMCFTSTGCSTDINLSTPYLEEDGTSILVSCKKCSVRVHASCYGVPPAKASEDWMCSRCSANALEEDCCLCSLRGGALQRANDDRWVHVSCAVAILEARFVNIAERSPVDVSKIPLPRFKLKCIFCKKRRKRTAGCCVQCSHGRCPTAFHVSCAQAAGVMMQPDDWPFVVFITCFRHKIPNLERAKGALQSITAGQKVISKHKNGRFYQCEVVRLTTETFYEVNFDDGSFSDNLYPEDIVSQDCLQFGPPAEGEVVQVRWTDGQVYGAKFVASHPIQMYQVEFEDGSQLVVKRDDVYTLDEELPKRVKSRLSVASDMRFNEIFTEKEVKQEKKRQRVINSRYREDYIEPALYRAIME
BAZ2B block: qHTS Assay for Inhibitors of BAZ2B. Bromodomain adjacent to zinc finger domain protein 2B (Homo sapiens), Q9UIF8. AlphaScreen BAZ2B-H3K14Ac peptide displacement. Potency, µM (titrated, usually from 114 µM), most hits filed as inhibitors. 4.4% of 360,000 active. AID 504333, 2011; note: nearly all actives have a fitted effect of over 60% in size
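BAZ2B (50 nM) with biotin-H3(5-23)K14Ac peptide (50 nM) in PBS pH 7.4, 0.01% Tween-20, preformed 30 min, then compound 30 min at room temperature; top concentration 110uM. AlphaScreen streptavidin donor/nickel chelate acceptor beads (10 ug/mL final), 20 min dark, signal read.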
G9a block: qHTS Assay for Inhibitors of Histone Lysine Methyltransferase G9a; Histone-lysine N-methyltransferase EHMT2 (Homo sapiens), Q96KQ7; G9a H3K9 monomethylation, AlphaScreen, 2 h; AID 504332, 2011; Potency, µM (highest dose often 102 µM), hits mostly inhibitors; 8.8% of 350,000 active; note: nearly all actives have a fitted effect of over 75% in size
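Signal arises when biotinylated H3K9 peptide, once monomethylated, bridges streptavidin donor and antibody-captured acceptor beads. Enzyme at 20 nM was preincubated 15 min with test compounds; peptide 500 nM and SAM 20 uM then reacted for 2 h.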
Sfp inh: qHTS Assay for Inhibitors of Bacillus subtilis Sfp phosphopantetheinyl transferase (PPTase) | 3.5% of 310,000 active | 4'-phosphopantetheinyl transferase ffp (Bacillus subtilis), Q9F4F7 | Biochemical Sfp PPTase activity, qHTS | Potency, µM, hits mostly inhibitors;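 note: the enzyme is Sfp with the accession as filed and its product quenches rhodamine fluorescence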
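With Hepes-Na pH 7.6 buffer containing 10 mM MgCl2, Sfp (15 nM) modified BHQ-2-YbbR (12.5 uM) using rhodamine-CoA (5 uM). Two reads 30 minutes apart at 525/598 nm yielded each well's rate.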
HP1b binding inh: HTS for Inhibitors of HP1-beta Chromodomain Interactions with Methylated Histone Tails; 0.56% of 390,000 active; AlphaScreen HP1-beta / biotin-H3K9me3 peptide binding; Potency, µM (series often up to 114 µM), usual class: inhibitors; Chromobox protein homolog 1 (Homo sapiens), P83916; note: nearly all actives have a fitted effect of over 70% in size
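Compound inhibition of the preformed complex between 50 nM HP1-beta and 50 nM biotinylated H3K9me3 peptide was read by AlphaScreen. Buffer was PBS pH 7.4 with 0.01% Tween-20. Incubations ran 30 min at room temperature, with 10 ug/mL donor/acceptor beads.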
L3MBTL1 block: qHTS Assay for the Inhibitors of L3MBTL1; Lethal(3)malignant brain tumor-like protein 1 (Homo sapiens), Q9Y468; AlphaScreen L3MBTL1–H3K9me1 peptide binding; Potency, µM (titrated, usually from 57.1 µM), usual class: inhibitors; 0.66% of 230,000 active; note: nearly all actives have a fitted effect of over 60% in size
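L3MBTL1 (50 nM) pre-complexed 30 min with biotinylated H3(1-15)K9me1 peptide (75 nM), then compounds added for 30 min at room temperature; AlphaScreen streptavidin donor/nickel chelate acceptor beads (10 ug/mL final) read after 30 min dark incubation.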
A number is an active result; [ ] = dose if it differs, or a comment. Calls come from the whole dose curve; as a rule, active = well fitted curve in the direction sought with a large enough effect; inconclusive = small, poorly fitted or top-dose-only effect, or another doubt; inactive = no such curve, though single readings can be large; an effect the other way counts as inactive or inconclusive.

Screening Cc1ccc(/C=N/NC(=O)c2cc(-c3ccccc3)nc3ccccc23)o1 returned JMJD2A Tudor inconclusive, BAZ2B block inconclusive, G9a block inactive[0.0925 µM], Sfp inh 50µM and HP1b binding inh inactive.
`O=C(NCCCc1ccccc1)c1cnc2n(c1=O)CCS2` gave JMJD2A Tudor inactive, BAZ2B block inactive, G9a block inactive[12.7 µM], Sfp inh inactive, HP1b binding inh inactive and L3MBTL1 block inactive.
Screening CCCCc1nc2cc(C(=O)N3CCCCC3C(=O)OC)ccc2o1 (centres undefined) returned JMJD2A Tudor 22µM, BAZ2B block inactive, G9a block inactive, Sfp inh inactive and HP1b binding inh inactive.
For COc1ccccc1OCCn1c(NC(=O)c2ccccc2Cl)nc2ccccc21 the results were JMJD2A Tudor inactive, BAZ2B block inactive, G9a block inactive and HP1b binding inh inactive.
CC1C(=O)Nc2ccc(S(=O)(=O)N3CCCCC3)cc2NC1=O (centres undefined) was read as JMJD2A Tudor inactive, BAZ2B block inactive, G9a block inactive and HP1b binding inh inactive.
Screening Cc1oc2ccc(O)c(CN3CCCC(C)C3)c2c1C(=O)Nc1ccccc1 (centres undefined) returned JMJD2A Tudor inactive, BAZ2B block inactive, G9a block inactive and HP1b binding inh inactive.
`Cc1ccc(-n2[nH]c(C)c(C=Nc3ccc(S(=O)(=O)Nc4nc(C)cc(C)n4)cc3)c2=O)c(C)c1` gave JMJD2A Tudor inconclusive, BAZ2B block inactive, G9a block inactive, Sfp inh inactive, HP1b binding inh inactive and L3MBTL1 block inactive.
For COc1ccccc1N1CCN(CCCCN2C(=O)CCC2=O)CC1 the results were G9a block inactive and Sfp inh inactive.
Screening CCCOc1ccc(-c2nc(C#N)c(NCC3CCCO3)o2)cc1 (centres undefined) returned JMJD2A Tudor inconclusive, BAZ2B block 50µM, G9a block 71µM, Sfp inh inactive and HP1b binding inh inactive.
Cc1ccc2c(Cl)cc(Cl)c(OCC(=O)NCc3ccco3)c2n1 was read as BAZ2B block 40µM, G9a block inactive[12.7 µM] and Sfp inh inconclusive.
For CC1CCN(CCCCOc2ccc([N+](=O)[O-])cc2)CC1 the results were JMJD2A Tudor 79.4µM, BAZ2B block inactive, G9a block 11.2µM, Sfp inh inactive, HP1b binding inh inactive and L3MBTL1 block inactive.
O=C(NC(=S)Nc1ccccn1)c1ccc([N+](=O)[O-])cc1 was read as JMJD2A Tudor inactive, BAZ2B block inactive, G9a block 79.4µM, Sfp inh inactive, HP1b binding inh inactive and L3MBTL1 block inactive.
For O=C1/C(=C/c2ccco2)SC(=S)N1c1cccnc1 the results were JMJD2A Tudor 8.9µM, BAZ2B block 10µM, Sfp inh 32µM, HP1b binding inh 16µM and L3MBTL1 block 3.2µM.
For COCCNC(=O)CCCN1C(=O)CCn2nc(-c3cccn3C)cc21 the results were JMJD2A Tudor inactive, BAZ2B block inactive, G9a block inactive and HP1b binding inh inactive.
Screening Clc1ccc(OCCCn2cncn2)cc1Cl returned JMJD2A Tudor 8.9µM, BAZ2B block 22µM, G9a block 10µM, Sfp inh inconclusive, HP1b binding inh inactive and L3MBTL1 block inactive.
`COc1ccc(OC)c(NC(=O)c2c(NC(=O)c3ccco3)sc3c2CCC3)c1` gave BAZ2B block inactive, G9a block inactive[12.7 µM], Sfp inh inactive and L3MBTL1 block inactive.
For CCN(Cc1ccccc1)S(=O)(=O)c1ccc2c(c1)CC(C)N2C(=O)C1CCC1 (centres undefined) the results were JMJD2A Tudor inactive, BAZ2B block inactive, G9a block inactive and HP1b binding inh inactive.
`C/C(=N\NC(=O)c1ccc(F)cc1)c1ccc(N2CCOCC2)cc1` gave JMJD2A Tudor inactive, BAZ2B block inactive, G9a block inactive, Sfp inh inactive, HP1b binding inh inactive and L3MBTL1 block inactive.
For O=c1c(-c2ccc3c(c2)OCCO3)coc2cc(O)cc(O)c12 the results were JMJD2A Tudor inactive, BAZ2B block inactive, G9a block inactive, Sfp inh 20µM, HP1b binding inh inactive and L3MBTL1 block inactive.
Screening CCOC(=O)C1=C(C)NC2=C(C(=O)CCC2)C1c1ccc(N(C)C)cc1 (centres undefined) returned JMJD2A Tudor inactive, BAZ2B block inactive, G9a block inconclusive, Sfp inh inactive and HP1b binding inh inactive.
CCc1ccc(CNC(=O)c2cnc3sc(N4CCCCC4)nn3c2=O)cc1 was read as JMJD2A Tudor inactive, BAZ2B block inactive, G9a block inactive and HP1b binding inh inactive.
`O=c1c(C(c2ccccc2)c2c(O)nc3n(c2=O)CCS3)c(O)nc2n1CCS2` gave JMJD2A Tudor inactive, BAZ2B block inactive, G9a block 39.8µM, Sfp inh inactive, HP1b binding inh inactive and L3MBTL1 block inactive.
Screening CCCCCCCCCCCC(=O)OCC(O)CO (centres undefined) returned G9a block inactive and Sfp inh inactive.
`CCN(CC)C(=O)Cn1c(C)c(/C=C/c2cc[n+](C)cc2)c2ccccc21` gave JMJD2A Tudor inconclusive, BAZ2B block inactive, G9a block inconclusive, Sfp inh inactive, HP1b binding inh inactive and L3MBTL1 block inactive.
For CN(C)c1ccc(C(=O)Nc2nc3c(s2)CCCC3)cc1 the results were JMJD2A Tudor 79.4µM, BAZ2B block inconclusive, G9a block 35.5µM, Sfp inh inconclusive, HP1b binding inh inconclusive and L3MBTL1 block inactive.
For CC(C)(C)N=C1NN=C(c2cc3ccccc3o2)CS1 the results were JMJD2A Tudor inactive, BAZ2B block inconclusive, G9a block 39.8µM, Sfp inh inactive, HP1b binding inh inactive and L3MBTL1 block inactive.
`Nc1nc(CN2CCCCC2)cs1` gave JMJD2A Tudor inactive, BAZ2B block inactive, G9a block inactive, Sfp inh inactive, HP1b binding inh inactive and L3MBTL1 block inactive.
O=c1cc(-c2ccc(O)c(O)c2)oc2ccc3ccccc3c12 was read as JMJD2A Tudor inactive, BAZ2B block inconclusive, G9a block 56µM, HP1b binding inh inactive and L3MBTL1 block inactive.
For Cc1ccc(CNC(=O)c2cc(C3CC3)nc3c2c(C)nn3-c2cccc(Cl)c2C)cc1 the results were JMJD2A Tudor inactive, BAZ2B block inactive, G9a block inactive and HP1b binding inh inactive.
